# An excerpt weighted towards active compounds, which were near 2.4% of everything screened.
# D2 PAM-1: Beta-Arrestin HTS for Positive Allosteric Modulators of the Human D2 Dopamine Receptor: Potentiators. potentiation, % (no concentration beside the values). AID 624464, 2012. 0.23% of 360,000 active. D(2) dopamine receptor (Homo sapiens), P14416. DiscoveRx D2 beta-arrestin cells, luminescence, 90 min; 100% = 57 uM dopamine signal; in the data active = potentiation above about 50%; inconclusive = mostly about 30% to 49%
# Target sequence (P14416 whole entry, looked up): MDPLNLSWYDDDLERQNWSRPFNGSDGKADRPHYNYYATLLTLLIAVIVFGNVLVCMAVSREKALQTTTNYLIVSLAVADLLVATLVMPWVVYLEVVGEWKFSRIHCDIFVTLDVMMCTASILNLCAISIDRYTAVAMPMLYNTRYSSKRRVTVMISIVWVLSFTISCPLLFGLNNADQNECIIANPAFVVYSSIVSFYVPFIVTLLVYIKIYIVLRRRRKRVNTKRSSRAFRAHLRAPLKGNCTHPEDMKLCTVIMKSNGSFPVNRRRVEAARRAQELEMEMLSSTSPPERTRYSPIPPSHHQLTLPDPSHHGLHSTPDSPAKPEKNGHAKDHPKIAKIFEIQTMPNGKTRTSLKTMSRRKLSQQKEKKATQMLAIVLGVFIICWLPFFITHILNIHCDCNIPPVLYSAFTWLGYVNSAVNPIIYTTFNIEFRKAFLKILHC
#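 PathHunter D2 cells, attached overnight at 37 deg C, received compound in DMSO plus dopamine at EC20 (50 nM final) for 90 min at 37 deg C. Beta-arrestin recruitment was read as luminescence after 1 h with detection reagent at ambient temperature.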
# D2 antag: HTS Assay for Allosteric Antagonists of the Human D2 Dopamine Receptor: Primary Screen for Antagonists | D(2) dopamine receptor (Homo sapiens), P14416 | AID 485344, 2010 | 2% of 340,000 active | HEK293 TREx D2 cells, calcium flux, dopamine EC80 | inhibition, % at 10 µM; in the data active = inhibition above about 30%; inactive = below that, where a call was filed; also: 0% is about no effect
#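 Compounds are added to dye-loaded, induced HEK293 T-REx cells coupled to calcium release via D2; after a 3 min kinetic read an EC80 dopamine stimulus is given and fluorescence is recorded for 3 more min.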
# D2 ag-1: Beta-Arrestin HTS for Positive Allosteric Modulators of the Human D2 Dopamine Receptor: Agonists; DiscoveRx PathHunter D2 beta-arrestin, luminescence, 90 min; 100% = 57 uM dopamine signal; activation, % (no concentration beside the values); 0.084% of 360,000 active; AID 624465, 2012; in the data active = activation above about 40%; inconclusive = between about 15% and that limit
#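 DiscoveRx PathHunter D2 beta-arrestin cells (2,100/well) attached overnight, then compound-stimulated 90 min at 37 C in HBSS/10 mM HEPES/0.1% Tween-20 buffer; beta-galactosidase complementation read by luminescence after 1 h at ambient temperature. Dopamine 57 uM final (EC100) as control.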
# D2 ag-2: HTS Assay for Allosteric Agonists of the Human D2 Dopamine Receptor: Primary Screen for Agonists | HEK293 T-REx D2 cells, calcium flux agonist mode | activation, % at 2 µM | 0.53% of 340,000 active;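 active = activation over 3 SD above normal in the single-dose calcium agonist read, cut at about 30% in these data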; also: 0% is about no effect
#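 In this primary screen, compounds producing a positive calcium signal within 180 s of addition to tetracycline-induced, force-coupled HEK293 Trex D2 cells are flagged; cells are dye-loaded with a no-wash calcium kit beforehand.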
# D2 PAM-2: HTS Assay for Positive Allosteric Modulators of the Human D2 Dopamine Receptor: Primary Screen for Potentiators | potentiation, % at 10 µM | HEK293 T-REx D2, calcium flux, EC20 dopamine potentiation | D(2) dopamine receptor (Homo sapiens), P14416 | 0.34% of 340,000 active;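 active = potentiation over 3 SD above the plate norm, cut at about 30% in these data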; also: 0% is about no effect
#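 Calcium flux readout, no-wash dye, 1 read/s. Inducible HEK293 Trex D2 line, overnight 30 C. Compound alone 180 s (agonist flags), then EC20 dopamine, another 180 s to score potentiation.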
# Starred values were filed as active, the others as inactive; ? = inconclusive; . = no result given.
SMILES,D2 PAM-1,D2 antag,D2 ag-1,D2 ag-2,D2 PAM-2
OC1CCN(Cc2ccc3ccccc3c2)CC1,-13.9,45.6*,-1.6,0.7,-15.3
CCn1c2ccccc2c2cc(NC(=O)Cc3ccc(S(=O)(=O)N4CCOCC4)s3)ccc21,0.8,36.2*,0.0,0.2,-6.4
O=C(N1CCOCC1)n1nnc2ccccc21,-1.6,2.2,-0.6,-1.9,1.0
COc1ccc(NC(=O)CCCCC(=O)Nc2ccc(OC)cc2OC)c(OC)c1,-2.1,.,-1.6,.,.
Cc1nn(CC(=O)Nc2ccccc2F)c(=O)c2c(C)n(-c3ccc(Cl)cc3)nc12,.,.,.,0.0,7.3
CCN1CCN(c2nc(Nc3ccccc3F)nc(N)c2[N+](=O)[O-])CC1,-31.2,77.8*,-0.8,-0.3,-21.4
O=C(CC12CC3CC(CC(C3)C1)C2)NCC(c1ccc(F)cc1)N1CCOCC1 (centres undefined),-4.4,40.1*,0.6,2.6,3.1
COc1cccc2c1[C@@H]1CN(CCCCn3c(=O)[nH]c4c(sc5ncc(-c6ccccc6)nc54)c3=O)C[C@@H]1CO2,-34.7,55.8*,-4.5,1.6,-19.3
CCOC(=O)c1c(NC(=O)COC(=O)c2nc(Cl)ccc2Cl)sc(C(=O)N(C)C)c1C,-13.8,-4.0,-2.3,1.0,4.2
O=C(Nc1nnc(-c2ccccc2Cl)o1)c1nc2ccccc2s1,-7.3,7.7,-2.6,39.1*,-16.5
CSc1cccc(NC(=O)C2CCCN(C(=O)c3cnn(-c4ccc(F)cc4)c3-n3cccc3)C2)c1 (centres undefined),.,.,.,0.4,-6.7
Cc1cccc2sc(N(CCN(C)C)C(=O)/C=C/c3cccs3)nc12,-43.0,31.6*,-4.1,-0.3,-18.8
CC(C)OCCCn1c(=S)[nH]c2ccc(N3CCOCC3)cc2c1=O,-7.2,-13.0,0.2,-2.3,-4.9
c1ccc(-c2ccccc2OCCCN2CCOCC2)cc1,-14.7,9.6,-1.4,0.2,13.4
O=[N+]([O-])c1nn(-c2ccc3c(c2)OCCO3)n(O)c1=NCCCO,72.8*,4.4,?,-0.1,0.1
Cc1ccc(N2C(=O)C3C(C2=O)C(C(=O)c2ccc(Cl)cc2)N2CCCC32)cc1 (centres undefined),-14.2,33.2*,-2.9,3.2,18.3
Cc1cc(C)cc(NC(=O)CCC(=O)Nc2nnc(C(F)(F)F)s2)c1,-2.0,13.6,-3.0,0.0,7.6
O=C(Nc1ccccc1C(F)(F)F)c1cc(-c2cccc(O)c2)on1,-7.1,-14.9,-0.2,0.9,-9.8
COc1ccc(OC)c(NC(=O)Nc2ccc(Cl)cc2)c1,-26.9,46.5*,-0.8,-2.3,-25.5
CC(=O)c1ccc(N2C(=O)N(Cc3cccc(C(F)(F)F)c3)c3ccccc3S2(=O)=O)cc1,.,.,.,0.8,-5.1
Brc1cccc(OCCCCN2CCCCC2)c1,-13.1,88.0*,-0.9,0.7,-37.3
CC(O)CNCCNCc1c(OCc2ccccc2)ccc2ccccc12 (centres undefined),-28.0,-7.2,-1.7,-0.5,32.2*
COc1ccc(Cl)c2c1[nH]c1nc(SCc3ccccn3)nnc12,-17.3,42.9*,1.5,-0.6,-10.4
CCOC(=O)c1c(C)n(-c2ccc(C)cc2)c2c(C(C(C)=O)C(=O)O)c(Br)c(O)c(O)c12 (centres undefined),70.0*,13.3,?,1.1,2.0
COc1ccccc1OCC(O)CN1CCN(C(=O)c2ccccc2)CC1 (centres undefined),-27.2,2.9,-2.5,32.5*,-12.2
SMILES,D2 PAM-1,D2 antag,D2 ag-1,D2 ag-2,D2 PAM-2
Cc1noc(C)c1S(=O)(=O)NCCN1CCN(c2ccccc2)CC1,-22.7,32.6*,9.8,31.3*,-17.2
Cc1cc(CN2CCCC(C(=O)Nc3cccc(-n4cccn4)c3)C2)cc(C)c1O (centres undefined),-33.7,38.0*,-3.9,1.2,-21.7
O=C(NCCNc1ccc([N+](=O)[O-])cc1)c1ccccc1Br,-4.8,-19.6,-0.4,0.5,34.1*
COc1ccc(Cn2c(C)nc3c(c2=O)c2nc4ccccc4nc2n3Cc2ccco2)cc1,0.5,.,-0.1,.,.
CCOc1cc(/C=C2\SC(=S)N(C(C(=O)O)c3ccccc3)C2=O)ccc1O (centres undefined),-20.1,-7.9,-11.4,-0.1,12.2
Cc1cc(C(=O)OCC(=O)Nc2cc(S(=O)(=O)N(C)C)ccc2C)c2ccccc2n1,-15.0,36.9*,-1.6,1.9,-24.2
COc1ccc2oc(=O)cc(CN3CCN(c4ccccc4F)CC3)c2c1,.,.,.,4.6,-3.0
CN(C)C(=O)/C(=C\c1ccncc1)NC(=O)c1ccccc1,4.2,39.2*,-6.6,-0.6,1.1
CC(C)c1ccccc1NC(=S)N1CCN(Cc2ccc3c(c2)OCO3)CC1,-14.8,33.4*,-4.2,1.8,-22.8
CCOC(=O)c1c(C)n(-c2ccc(C)cc2)c2ccc(OCC(O)CNCC3CCCO3)cc12 (centres undefined),-18.7,-4.4,-10.8,0.5,-7.5
COc1ccc(/C(N)=N/OC(=O)c2cccc([N+](=O)[O-])c2C)cc1,3.7,-4.7,3.4,0.6,-9.6
O=[N+]([O-])c1nn(-c2ccc3c(c2)OCCO3)n(O)c1=NC1CCCCCC1,85.3*,-13.0,?,0.1,5.5
C/C(=N\NC(=O)CSCc1ccc([N+](=O)[O-])cc1)c1ccccc1O,-41.6,77.0*,-4.5,0.0,-26.9
Cc1ccc(C(c2sc3nc(C)nn3c2O)N2CCN(C(=O)c3ccco3)CC2)cc1 (centres undefined),0.4,2.0,0.2,-0.3,3.0
Cc1cc(=O)n(CCO)c(O)c1C#N,51.8*,-15.3,10.5,0.0,7.6
O=C(c1ccc2c(c1)OCO2)C1CCCN(C2CCN(CCc3ccccc3)CC2)C1 (centres undefined),-11.8,69.8*,-1.5,-0.9,-27.8
C=CCNC(=O)CC(=O)N/N=C/c1ccc(C(=O)OC)cc1,-9.2,33.4*,1.1,0.8,-2.1
O=C(COC(=O)CNS(=O)(=O)c1ccc2ccccc2c1)Nc1ccccc1Sc1ccccc1,4.1,16.7,1.6,34.5*,-21.6
CCOC(=O)c1[nH]c2c(c1-c1ccccc1)C(=O)CC(c1ccccc1)C2 (centres undefined),-0.7,30.8*,-0.5,1.4,-5.5
COc1ccc(OC)c(NC(=O)c2cccc(N3C(=O)C4C5C=CC(C6CC56)C4C3=O)c2)c1 (centres undefined),-9.0,1.6,7.0,-0.7,40.4*
CCOC(=O)N1CCN(CC(O)COc2ccccc2C(C)C)CC1 (centres undefined),-11.8,6.1,2.6,0.1,-15.8
Cc1ccc(-c2c[n+](CC(=O)Nc3c(C)cccc3C)c3n2CCC3)cc1,-18.7,0.1,-6.0,0.7,-13.0
COc1ccc(NC(=S)N2CCN(C(=O)c3ccco3)CC2)c(OC)c1,-10.7,1.8,1.5,9.6,-0.7
Cc1cccc(NC(=O)Cn2nc(-c3ccccc3)c3cnc4ccccc4c32)c1,.,.,.,-1.0,15.4
